# Several values for one entry are separate records, joined by “and”; a condition that tells them apart may be missing. Equal entries are not always repeated. About 2,000 (36%) of roughly 5,500 compounds were called active. Not shown: some 18% with an inconclusive outcome. The list shows a part of the results. A number with no mark means an inactive call. Rule as the data show it: active = normalized growth mostly below about 0.91 (no sharp cut-off); inconclusive = no clear call, values can overlap the other calls; inactive = mostly above about 0.92.
# Assay: chemical genetic growth profiling, strain panel (AID 1159580);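 also: tested at 20 µM; growth read once vehicle control cultures reached saturation at 30 °C; 1 = growth at the plate median or of vehicle wells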
# Settings: S. cerevisiae deletion strains, growth OD
smiles,measurement,setting,value
C[C@H](CCC(=O)O)[C@H]1CCC2C3C(=O)CC4CC(=O)CC[C@]4(C)C3CC(=O)[C@@]21C (some centres not stated),normalized growth,"locus YAL021C, strain ccr4, stronger effect = lower value",0.908
same,normalized growth,"locus YAL026C, strain drs2, stronger effect = lower value",0.99
same,normalized growth,"locus YAL030W, strain snc1, stronger effect = lower value",0.963
same,normalized growth,"locus YBL061C, strain skt5, stronger effect = lower value",0.99
same,normalized growth,"locus YBR009C, strain hhf1, stronger effect = lower value",0.992
same,normalized growth,"locus YBR021W, strain FUR4, stronger effect = lower value",1.01
same,normalized growth,"locus YBR023C, strain chs3, stronger effect = lower value",0.987
same,normalized growth,"locus YBR171W, strain sec66, stronger effect = lower value",0.956
same,normalized growth,"locus YBR229C, strain ROT2, stronger effect = lower value",1.01
same,normalized growth,"locus YBR231C, strain swc5, stronger effect = lower value",0.967
same,normalized growth,"locus YBR279W, strain paf1, stronger effect = lower value",0.994
same,normalized growth,"locus YCL011C, strain gbp2, stronger effect = lower value",0.991
same,normalized growth,"locus YCL016C, strain dcc1, stronger effect = lower value",1.02
same,normalized growth,"locus YCL029C, strain bik1, stronger effect = lower value",1.01
same,normalized growth,"locus YCL061C, strain MRC1, stronger effect = lower value",0.972
same,normalized growth,"locus YCL069W, strain vba3, stronger effect = lower value",0.978
same,normalized growth,"locus YCR088W, strain abp1, stronger effect = lower value",0.987
same,normalized growth,"locus YDL005C, strain med2, stronger effect = lower value",0.952
same,normalized growth,"locus YDL035C, strain GPR1, stronger effect = lower value",1.02
same,normalized growth,"locus YDL040C, strain nat1, stronger effect = lower value",0.976
same,normalized growth,"locus YDL074C, strain BRE1, stronger effect = lower value",1
same,normalized growth,"locus YDL101C, strain DUN1, stronger effect = lower value",1.01
same,normalized growth,"locus YDL134C, strain PPH21, stronger effect = lower value",1.02
same,normalized growth,"locus YDL185W, strain tfp1, stronger effect = lower value",1.01
same,normalized growth,"locus YDL192W, strain arf1, stronger effect = lower value",1
same,normalized growth,"locus YDR001C, strain nth1, stronger effect = lower value",0.969
same,normalized growth,"locus YDR069C, strain doa4, stronger effect = lower value",0.951
same,normalized growth,"locus YDR101C, strain arx1, stronger effect = lower value",1.02
same,normalized growth,"locus YDR137W, strain rgp1, stronger effect = lower value",0.999
same,normalized growth,"locus YDR159W, strain sac3, stronger effect = lower value",0.937
same,normalized growth,"locus YDR162C, strain NBP2, stronger effect = lower value",1.02
same,normalized growth,"locus YDR195W, strain ref2",0.937
same,normalized growth,"locus YDR297W, strain sur2, stronger effect = lower value",0.981
same,normalized growth,"locus YDR318W, strain mcm21, stronger effect = lower value",1
same,normalized growth,"locus YDR334W, strain swr1, stronger effect = lower value",0.957
same,normalized growth,"locus YDR335W, strain msn5, stronger effect = lower value",0.978
same,normalized growth,"locus YDR388W, stronger effect = lower value",1
same,normalized growth,"locus YDR392W, strain spt3, stronger effect = lower value",1.06
same,normalized growth,"locus YDR502C, strain sam2, stronger effect = lower value",0.998
same,normalized growth,"locus YEL003W, strain gim4, stronger effect = lower value",0.979
same,normalized growth,"locus YEL037C, strain rad23, stronger effect = lower value",0.983
same,normalized growth,"locus YEL061C, strain CIN8 (second series), stronger effect = lower value",0.962
same,normalized growth,"locus YEL061C, strain CIN8, stronger effect = lower value",1.01
same,normalized growth,"locus YER015W, strain faa2, stronger effect = lower value",0.991
same,normalized growth,"locus YER016W, strain bim1, stronger effect = lower value",1.04
same,normalized growth,"locus YER110C, stronger effect = lower value",1.01
same,normalized growth,"locus YER111C, strain swi4, stronger effect = lower value",0.974
same,normalized growth,"locus YER155C, strain BEM2 (second series), stronger effect = lower value",0.961
same,normalized growth,"locus YER155C, strain BEM2, stronger effect = lower value",1
same,normalized growth,"locus YER167W, strain BCK2, stronger effect = lower value",1.01
same,normalized growth,"locus YFR010W, strain ubp6, stronger effect = lower value",0.965
same,normalized growth,"locus YGL078C, strain dbp3, stronger effect = lower value",1.01
same,normalized growth,"locus YGL086W, strain mad1, stronger effect = lower value",1.01
same,normalized growth,"locus YGL167C, strain pmr1, stronger effect = lower value",0.947
same,normalized growth,"locus YGL173C, strain kem1, stronger effect = lower value",0.962
same,normalized growth,"locus YGL227W, strain vid30, stronger effect = lower value",0.97
same,normalized growth,"locus YGL240W, strain doc1, stronger effect = lower value",0.948
same,normalized growth,"locus YGL248W, strain PDE1, stronger effect = lower value",1
same,normalized growth,"locus YGL253W, strain hxk2, stronger effect = lower value",1
same,normalized growth,"locus YGR135W, strain pre9, stronger effect = lower value",0.994
same,normalized growth,"locus YGR252W, strain gcn5, stronger effect = lower value",0.972
same,normalized growth,"locus YHR013C, strain ard1, stronger effect = lower value",1
same,normalized growth,"locus YHR027C, strain rpn1, stronger effect = lower value",0.988
same,normalized growth,"locus YHR030C, strain SLT2, stronger effect = lower value",1.01 and 1.03
same,normalized growth,"locus YHR079C, strain IRE1 (second series), stronger effect = lower value",0.997
same,normalized growth,"locus YHR079C, strain IRE1, stronger effect = lower value",1
same,normalized growth,"locus YHR094C, strain hxt1, stronger effect = lower value",1.01
same,normalized growth,"locus YHR129C, strain ARP1, stronger effect = lower value",1.01
same,normalized growth,"locus YHR142W, strain chs7, stronger effect = lower value",0.957
same,normalized growth,"locus YHR200W, strain rpn10, stronger effect = lower value",1
same,normalized growth,"locus YIL066C, strain RNR3, stronger effect = lower value",1.02
same,normalized growth,"locus YIL073C, strain SPO22, stronger effect = lower value",1.01
same,normalized growth,"locus YIL125W, strain kgd1, stronger effect = lower value",1.01
same,normalized growth,"locus YIR030C, strain dcg1, stronger effect = lower value",1.01
same,normalized growth,"locus YJL092W, strain hpr5, stronger effect = lower value",0.971
same,normalized growth,"locus YJL095W, strain BCK1 (second series), stronger effect = lower value",0.969
same,normalized growth,"locus YJL095W, strain BCK1, stronger effect = lower value",1 and 1.02
same,normalized growth,"locus YJL115W, strain asf1, stronger effect = lower value",0.978
same,normalized growth,"locus YJL129C, strain trk1, stronger effect = lower value",0.962
same,normalized growth,"locus YJL134W, strain LCB3, stronger effect = lower value",1.01
same,normalized growth,"locus YJL154C, strain vps35, stronger effect = lower value",0.958
same,normalized growth,"locus YJL164C, strain tpk1, stronger effect = lower value",1.01
same,normalized growth,"locus YJL166W, strain qcr8, stronger effect = lower value",0.916
same,normalized growth,"locus YJL168C, strain set2, stronger effect = lower value",1
same,normalized growth,"locus YJL187C, strain SWE1 (second series), stronger effect = lower value",1.01
same,normalized growth,"locus YJR043C, strain POL32, stronger effect = lower value",1.01
same,normalized growth,"locus YJR066W, strain TOR1, stronger effect = lower value",0.971
same,normalized growth,"locus YJR075W, strain HOC1, stronger effect = lower value",1.02
same,normalized growth,"locus YKL009W, strain mrt4, stronger effect = lower value",0.992
same,normalized growth,"locus YKL068W, stronger effect = lower value",1.01
same,normalized growth,"locus YKL085W, strain MDH1 (second series), stronger effect = lower value",1.02
same,normalized growth,"locus YKL085W, strain MDH1, stronger effect = lower value",1.02
same,normalized growth,"locus YKL160W, strain elf1, stronger effect = lower value",0.985
same,normalized growth,"locus YKR001C, strain vps1, stronger effect = lower value",1.01
same,normalized growth,"locus YKR026C, strain gcn3, stronger effect = lower value",0.972
same,normalized growth,"locus YLL001W, strain dnm1, stronger effect = lower value",0.923
same,normalized growth,"locus YLL026W, stronger effect = lower value",0.987
same,normalized growth,"locus YLL041C, strain sdh2, stronger effect = lower value",0.978
same,normalized growth,"locus YLR027C, strain aat2, stronger effect = lower value",0.993
same,normalized growth,"locus YLR039C, strain RIC1, stronger effect = lower value",0.955
same,normalized growth,"locus YLR058C, strain SHM2, stronger effect = lower value",1.01
same,normalized growth,"locus YLR102C, strain apc9, stronger effect = lower value",0.999
same,normalized growth,"locus YLR113W, strain HOG1, stronger effect = lower value",1.03
same,normalized growth,"locus YLR221C, strain rsa3, stronger effect = lower value",1.04
same,normalized growth,"locus YLR258W, strain gsy2, stronger effect = lower value",0.982
same,normalized growth,"locus YLR262C, strain YPT6 (second series), stronger effect = lower value",0.926
same,normalized growth,"locus YLR262C, strain YPT6, stronger effect = lower value",1.05
same,normalized growth,"locus YLR268W, strain sec22, stronger effect = lower value",1
same,normalized growth,"locus YLR320W, strain mms22, stronger effect = lower value",1
same,normalized growth,"locus YLR330W, strain CHS5, stronger effect = lower value",1.01
same,normalized growth,"locus YLR342W, strain FKS1 (second series), stronger effect = lower value",1
same,normalized growth,"locus YLR342W, strain FKS1, stronger effect = lower value",0.972
same,normalized growth,"locus YLR357W, strain rsc2, stronger effect = lower value",0.917
same,normalized growth,"locus YLR370C, strain arc18, stronger effect = lower value",0.987
same,normalized growth,"locus YLR371W, strain rom2, stronger effect = lower value",1
same,normalized growth,"locus YLR384C, strain iki3, stronger effect = lower value",0.976
same,normalized growth,"locus YLR418C, strain cdc73, stronger effect = lower value",0.981
same,normalized growth,"locus YML016C, strain PPZ1, stronger effect = lower value",1.01
same,normalized growth,"locus YML032C, strain rad52, stronger effect = lower value",0.994
same,normalized growth,"locus YML120C, strain ndi1, stronger effect = lower value",0.967
same,normalized growth,"locus YML124C, strain tub3, stronger effect = lower value",0.995
same,normalized growth,"locus YMR058W, strain fet3, stronger effect = lower value",0.976
same,normalized growth,"locus YMR078C, strain ctf18, stronger effect = lower value",1.01
same,normalized growth,"locus YMR125W, strain sto1, stronger effect = lower value",0.93
same,normalized growth,"locus YMR129W, stronger effect = lower value",0.993
same,normalized growth,"locus YMR205C, strain PFK2, stronger effect = lower value",0.953
same,normalized growth,"locus YMR223W, strain ubp8, stronger effect = lower value",1
same,normalized growth,"locus YMR231W, strain pep5, stronger effect = lower value",0.906 (active)
same,normalized growth,"locus YMR307W, strain GAS1, stronger effect = lower value",1.05
same,normalized growth,"locus YNL067W, strain RPL9B, stronger effect = lower value",1.01
same,normalized growth,"locus YNL071W, strain lat1, stronger effect = lower value",0.975
same,normalized growth,"locus YNL153C, strain GIM3, stronger effect = lower value",0.996
same,normalized growth,"locus YNL183C, strain NPR1, stronger effect = lower value",0.982
same,normalized growth,"locus YNL209W, strain ssb2, stronger effect = lower value",0.99
same,normalized growth,"locus YNL233W, strain BNI4, stronger effect = lower value",1.01
same,normalized growth,"locus YNL248C, strain rpa49, stronger effect = lower value",1
same,normalized growth,"locus YNL250W, strain rad50, stronger effect = lower value",0.995
same,normalized growth,"locus YNL271C, strain bni1, stronger effect = lower value",0.996
same,normalized growth,"locus YNL298W, strain CLA4, stronger effect = lower value",1
same,normalized growth,"locus YNL307C, strain MCK1, stronger effect = lower value",1
same,normalized growth,"locus YNL322C, strain KRE1 (second series), stronger effect = lower value",0.975
same,normalized growth,"locus YNL322C, strain KRE1, stronger effect = lower value",1.02
same,normalized growth,"locus YNR049C, strain mso1, stronger effect = lower value",0.983
same,normalized growth,"locus YNR052C, strain pop2, stronger effect = lower value",1
same,normalized growth,"locus YOL012C, strain htz1",1.17
same,normalized growth,"locus YOL147C, strain pex11, stronger effect = lower value",1.01
same,normalized growth,"locus YOR001W, strain rrp6, stronger effect = lower value",0.965
same,normalized growth,"locus YOR061W, strain CKA2, stronger effect = lower value",1.01
same,normalized growth,"locus YOR069W, strain VPS5, stronger effect = lower value",1.01
same,normalized growth,"locus YOR070C, strain gyp1, stronger effect = lower value",0.995
same,normalized growth,"locus YOR080W, strain dia2, stronger effect = lower value",0.947
same,normalized growth,"locus YOR083W, strain WHI5, stronger effect = lower value",0.964
same,normalized growth,"locus YOR106W, strain vam3, stronger effect = lower value",0.924
same,normalized growth,"locus YOR136W, strain idh2, stronger effect = lower value",1
same,normalized growth,"locus YOR144C, strain elg1, stronger effect = lower value",1.01
same,normalized growth,"locus YOR184W, strain ser1, stronger effect = lower value",0.999
same,normalized growth,"locus YOR231W, strain MKK1, stronger effect = lower value",1.03
same,normalized growth,"locus YOR265W, strain rbl2, stronger effect = lower value",0.971
same,normalized growth,"locus YOR270C, strain vph1, stronger effect = lower value",0.988
same,normalized growth,"locus YOR290C, strain snf2, stronger effect = lower value",1.02
same,normalized growth,"locus YOR316C, strain cot1, stronger effect = lower value",1.01
same,normalized growth,"locus YPL051W, strain arl3, stronger effect = lower value",1.02
same,normalized growth,"locus YPL055C, strain LGE1, stronger effect = lower value",1.02
same,normalized growth,"locus YPL078C, strain atp4, stronger effect = lower value",0.929
same,normalized growth,"locus YPL106C, strain sse1, stronger effect = lower value",0.94
same,normalized growth,"locus YPL240C, strain hsp82, stronger effect = lower value",0.989
same,normalized growth,"locus YPL256C, strain CLN2, stronger effect = lower value",1.04
same,normalized growth,"locus YPR119W, strain clb2, stronger effect = lower value",1.01
same,normalized growth,"locus YPR141C, strain kar3, stronger effect = lower value",1.01
same,normalized growth,"locus YPR163C, strain tif3, stronger effect = lower value",1
same,normalized growth,"locus YPR167C, strain met16, stronger effect = lower value",1
same,normalized growth,"strain wtn01, stronger effect = lower value",0.988

# From PubChem BioAssay AID1159580 (chemical genetic matrix, 2015)
